Screening results: PubChem BioAssay, National Center for Advancing Translational Sciences (NCATS)
Shiga toxin inh – A qHTS for Small Molecule Inhibitors of Shiga Toxin | Vero cells, Shiga toxin protein synthesis inhibition reporter | inhibition, % at 38.7 µM | 9.2% of 290,000 active; in the data active = inhibition mostly above about 28%, no sharp cut-off; inactive = mostly below about 43%; note: 0% is about no effect
Pf growth 48h – Primary qHTS for delayed death inhibitors of the malarial parasite plastid, 48 hour incubation. 5.9% of 310,000 active. P. falciparum luciferase growth in erythrocytes, 48 h. Potency, µM (top dose mostly 28.7 µM), for inactives: top-dose activity change, negative = inhibition, actives largely listed as inhibitors; note: potency is the fitted concentration of half-maximal effect; % is set by controls: 0 for no effect and ±100 for the full control effect
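In quantitative HTS format, infected erythrocytes bearing luciferase-reporter parasites were treated for a single generation at 37 C. Luminescence after adding detection reagent served as the growth measure.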
Pf growth 96h – Primary qHTS for delayed death inhibitors of the malarial parasite plastid, 96 hour incubation; 6.9% of 320,000 active; Potency, µM (doses to about 28.7 µM), inactives show top-dose activity change, negative = inhibition, usual class: inhibitors; P. falciparum luciferase reporter growth, 96 h; AID 504834, 2011; note: potency is the fitted concentration of half-maximal effect; % is set by controls: 0 for no effect and ±100 for the full control effect
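Cell-based qHTS: luciferase-tagged P. falciparum in erythrocytes (2% hematocrit, 0.05% parasitemia final) incubated with compounds for 96 hours, 37 C, 5% CO2; luciferase detection reagent then added and luminescence measured.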
HCV inh – qHTS Assay for Inhibitors of Hepatitis C Virus (HCV); 3.4% of 340,000 active; Potency, µM (doses to about 41.8 µM), inactives show at the top dose activity change, negative = inhibition, usual class: inhibitors; Huh7.5.1 HCVcc-Cre infection, luciferase reporter, 44 h; note: potency is the fitted concentration of half-maximal effect; % is set by controls: 0 for no effect and ±100 for the full control effect
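After 44 h co-culture of compound, cells and HCVcc-Cre (~0.5 moi), substrate is added for 15 min at room temperature and luciferase measured over 15 sec. Cells were seeded at 1,000/well and pre-cultured 4 h.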
HCMV inh – qHTS Assay for inhibitors of the human cytomegalovirus (HCMV) | HFF cells, HCMV-luciferase reporter, 72 h; hits give low values | 4.5% of 410,000 active | activity change, negative = inhibition, % at 57.5 µM; in the data active = activity change below about -60%; inconclusive = no clear call, values can overlap the other calls; inactive = above about -39%; note: % is set by controls: 0 for no effect and ±100 for the full control effect
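Cell-based, HFFs, 1000 cells/well, 16 h 37C; cpds in DMSO + HCMV-luc, MOI 1 PFU/cell; 72 h 37C; OneGlo luminescence after 5 min RT; norm. to buffer vs Salinomycin 10uM.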
CHX counter – Cycloheximide Counterscreen for Small Molecule Inhibitors of Shiga Toxin. cell reporter, cycloheximide protein synthesis inhibition counterscreen. AID 2314, 2010. max response, %. 12% of 300,000 active; in the data active = max response mostly above about 13%, no sharp cut-off; inactive = mostly below about 14%; note: read at 38.3 µM for the half of the compounds with a filed dose; 0% is about no effect
* = called active by the depositor. Rows were chosen to be rich in hits. Some 21% of all compounds tested hit in one or more screens of this group. Unless noted, calls come from the whole dose curve; as a rule, active = well fitted inhibition curve with a large enough effect; inconclusive = small, poorly fitted or top-dose-only effect, or another doubt; inactive = no such curve, though single readings can be large or run the other way.

Results for O=C(c1cnn(Cc2ccccc2)c1)N1CCN(S(=O)(=O)/C=C/c2ccccc2)CC1 ?
Pf growth 48h: inconclusive; Pf growth 96h: -29.1%; HCV inh: -3.9%; HCMV inh: -29.4

Results for CCS(=O)(=O)N1CCCc2cc(C(=O)Nc3cc([N+](=O)[O-])ccc3C)ccc21 ?
HCMV inh: -39.0

How did O=C(N/N=C/c1cn(-c2ccccc2)nc1-c1cc2ccccc2o1)c1c[nH]c2ccccc12 do in these assays?
Shiga toxin inh: 133.5*; Pf growth 48h: 3.29µM*; Pf growth 96h: inconclusive; HCV inh: 11.2µM*; HCMV inh: 64.0; CHX counter: 44.9*

How did O=C(c1c[nH]c(C(=O)N2CCN(c3ccccc3F)CC2)c1)c1cccc(Cl)c1Cl do in these assays?
Shiga toxin inh: -15.0; Pf growth 48h: 0.0%; Pf growth 96h: inconclusive; HCV inh: 25.1µM*; HCMV inh: -19.3; CHX counter: 10.5

How did COC(=O)c1ccc(NC(=S)NC2c3ccccc3CC2O)cc1 (centres undefined) do in these assays?
Shiga toxin inh: 15.8; Pf growth 48h: 15.8%; Pf growth 96h: -17.8%; HCV inh: 11.1%; HCMV inh: -19.7; CHX counter: -0.3

What do the screens show for `CCC(C)C1NC(=O)C(NC(=O)C(CC(C)C)N(C)C(=O)C2CCCN2C(=O)C(C)O)C(C)OC(=O)C(Cc2ccc(OC)cc2)N(C)C(=O)C2CCCN2C(=O)C(CC(C)C)NC(=O)[C@H](C)C(=O)[C@H](C(C)C)OC(=O)CC1O` (some centres undefined)?
HCV inh: inconclusive; HCMV inh: -97.3*

What do the screens show for `COCCNC(=O)CCCn1c(=O)[nH]c2ccsc2c1=O`?
HCMV inh: -3.8

What do the screens show for `O=C1c2ccccc2C(=O)N1CCCn1ccnc1`?
Shiga toxin inh: -4.6; Pf growth 48h: 0.7%; Pf growth 96h: inconclusive; HCV inh: 12.3%; HCMV inh: -5.5; CHX counter: -1.2

Results for Cc1c(NC(=O)CSc2nc(-c3ccco3)cc(C(F)(F)F)n2)c(=O)n(-c2ccccc2)n1C ?
Shiga toxin inh: -28.8; Pf growth 48h: inconclusive; Pf growth 96h: 100.9%; HCV inh: -11.5%; HCMV inh: -0.1; CHX counter: -3.5

What do the screens show for `O=C(NCCC1CCCCN1S(=O)(=O)c1ccccc1)C(=O)Nc1ccc(F)cc1F` (centres undefined)?
Pf growth 48h: -2.0%; Pf growth 96h: -20.4%; HCV inh: inconclusive; HCMV inh: -8.7

What do the screens show for `COc1ccc(Cn2c(O)c(/C=N/NC(=O)c3ccccc3O)c(=O)[nH]c2=O)cc1`?
Shiga toxin inh: 19.6; Pf growth 48h: -1.7%; Pf growth 96h: 4.7%; HCV inh: 7.8%; HCMV inh: inconclusive; CHX counter: 13.0*

How did O=C(COC(=O)c1ccccc1C(=O)c1ccc(Cl)c([N+](=O)[O-])c1)NC1CC1 do in these assays?
Shiga toxin inh: 9.6; Pf growth 48h: -2.2%; Pf growth 96h: 2.4%; HCV inh: 11.2µM*; HCMV inh: -99.1*; CHX counter: 16.9

What do the screens show for `CCN1C(=O)c2ccc(C(=O)Nc3ncc(C)s3)cc2C1=O`?
Shiga toxin inh: 56.0*; Pf growth 48h: 155.6%; Pf growth 96h: 3.0%; HCV inh: 11.8%; HCMV inh: 36.4; CHX counter: 50.8*

What do the screens show for `CC1CCCCC1Nc1ncnc2sccc12` (centres undefined)?
Shiga toxin inh: -2.5; Pf growth 48h: -9.9%; Pf growth 96h: -1.2%; HCV inh: inconclusive; HCMV inh: inconclusive; CHX counter: -1.5

Results for Cc1cc(Br)cc(Cl)c1OC(=O)c1ccncc1 ?
Shiga toxin inh: -11.0; Pf growth 48h: 27.3%; Pf growth 96h: 37.2%; HCV inh: 8.1%; HCMV inh: 14.7; CHX counter: -6.5

What do the screens show for `CCOc1ccc(NC(=S)/C(=C(\[O-])c2ccc(C)c([N+](=O)[O-])c2)[n+]2ccccc2)cc1`?
Shiga toxin inh: 40.8*; Pf growth 48h: inconclusive; HCV inh: -5.2%; CHX counter: 32.9*

What do the screens show for `Cc1ccc(C(C)NC(=O)Cc2cccs2)cc1C` (centres undefined)?
Shiga toxin inh: -20.0; Pf growth 48h: 13.5%; Pf growth 96h: -8.7%; HCV inh: 6.4%; HCMV inh: inconclusive; CHX counter: 2.8

Results for COCCNCCCOc1ccc(Cl)cc1Br ?
Shiga toxin inh: -4.4; Pf growth 48h: -13.1%; Pf growth 96h: inconclusive; HCV inh: -0.9%; HCMV inh: -17.9; CHX counter: -2.0

How did O=S1(=O)c2cc(Cl)ccc2N2CCC[C@@H]2CN1Cc1ccc(Cl)c(Cl)c1 do in these assays?
HCMV inh: 1.9

What do the screens show for `Cc1cc2c(c(/C=C/C(=O)c3ccccc3)c1)OC1(C=C2)Oc2ccccc2C(=O)N1C` (centres undefined)?
Shiga toxin inh: -5.0; Pf growth 48h: inconclusive; Pf growth 96h: inconclusive; HCV inh: 12.6µM*; HCMV inh: -12.5; CHX counter: 9.2

What do the screens show for `CCN1/C(=C\C=C\C2=[N+](CC)c3ccccc3C2(C)C)C(C)(C)c2ccccc21`?
Shiga toxin inh: -25.4; Pf growth 96h: 0.147µM*; HCV inh: 0.562µM*; CHX counter: -6.2

Results for Cc1cc(C)c2nc(/N=C(\N)NC(=O)c3ccccc3)nc(C)c2c1 ?
Shiga toxin inh: -10.7; Pf growth 48h: inconclusive; Pf growth 96h: inconclusive; HCV inh: -6.8%; HCMV inh: 27.3; CHX counter: -3.2

How did COC(=O)c1cccc(Nc2c(-c3ccc(OC)cc3)nc3nc[nH]n23)c1 do in these assays?
HCMV inh: 82.5

Results for Cn1ccnc1SCC(=O)Nc1ccc2c(c1)OC(F)(F)O2 ?
Shiga toxin inh: 22.2; Pf growth 48h: 0.0%; Pf growth 96h: 49.8%; CHX counter: 14.8*

How did O=C(c1ccc(Cn2cc(Cl)cn2)cc1)N1CCN(c2ccccc2)CC1 do in these assays?
Shiga toxin inh: 25.2; Pf growth 48h: -13.9%; Pf growth 96h: 7.38µM*; HCV inh: inconclusive; HCMV inh: -2.5; CHX counter: -1.1

Results for CC(C)c1ccc(NC(=S)NN2C(C)CCCC2C)cc1 (centres undefined) ?
Shiga toxin inh: 10.0; Pf growth 48h: inconclusive; Pf growth 96h: 6.57µM*; HCV inh: 1.8%; HCMV inh: -4.7; CHX counter: 0.9

What do the screens show for `CC(=NNS(=O)(=O)c1ccc([N+](=O)[O-])cc1)c1ccc(C)cc1`?
HCV inh: 3.9%; HCMV inh: 23.6
